Publication PMC5540273 (PLoS ONE, 2017)

Key:
Conditions in all cases: concentration: 1 μM, replicates: in singlicate; n = 1
EPHA1 = test system: EPHA1
EPHA2 = test system: EPHA2
EPHA3 = test system: EPHA3
EPHA4 = test system: EPHA4
EPHA5 = test system: EPHA5
EPHA6 = test system: EPHA6
EPHA7 = test system: EPHA7
EPHA8 = test system: EPHA8
EPHB1 = test system: EPHB1
EPHB2 = test system: EPHB2
EPHB3 = test system: EPHB3
EPHB4 = test system: EPHB4
EPHB6 = test system: EPHB6
ERBB2 = test system: ERBB2
ERBB3 = test system: ERBB3
ERBB4 = test system: ERBB4
ERK1 = test system: T1, ERK1
T1 construct: gene MAPK3

ERK2 = test system: T2, ERK2
T2 construct: gene MAPK1

ERK3 = test system: T3, ERK3
T3 construct: gene MAPK6

ERK4 = test system: T4, ERK4
T4 construct: gene MAPK4
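Also: KINOMEscan kinase panel screen.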

Row | SMILES | %Inh (EPHA1) [%] | %Inh (EPHA2) [%] | %Inh (EPHA3) [%] | %Inh (EPHA4) [%] | %Inh (EPHA5) [%] | %Inh (EPHA6) [%] | %Inh (EPHA7) [%] | %Inh (EPHA8) [%] | %Inh (EPHB1) [%] | %Inh (EPHB2) [%] | %Inh (EPHB3) [%] | %Inh (EPHB4) [%] | %Inh (EPHB6) [%] | %Inh (ERBB2) [%] | %Inh (ERBB3) [%] | %Inh (ERBB4) [%] | %Inh (ERK1) [%] | %Inh (ERK2) [%] | %Inh (ERK3) [%] | %Inh (ERK4) [%]
1 | CCCC(=O)Nc1n[nH]c2ncc(-c3cccc4ccccc34)cc12 [SB-642057] | 0 | 0 | 0 | 2 | 0 | 0 | 4 | 1 | 15 | 19 | 0 | 0 | 41 | 11 | 0 | 26 | 8 | 0 | 0 | 22
2 | COc1cc2nccc(Nc3cccc(Oc4ccccc4)c3)c2cc1OC.Cl [GW284543] | 10 | 0 | 12 | 0 | 0 | 0 | 0 | 6 | 11 | 0 | 0 | 0 | 79 | 24 | 66 | 31 | 18 | 0 | 0 | 10
3 | Nc1ncnc2c1ncn2-c1cccc(F)c1 [SKF-97560] | 11 | 9 | 0 | 4 | 0 | 0 | 10 | 10 | 17 | 4 | 0 | 0 | 25 | 1 | 20 | 0 | 9 | 0 | 13 | 2
4 | Cc1nnc(-c2ccc3ncn(-c4ccc(S(C)=O)cc4)c3c2)o1 (stereo not shown) | 0 | 0 | 5 | 46 | 17 | 50 | 1 | 0 | 1 | 15 | 35 | 6 | 3 | 29 | 0 | 11 | 0 | 26 | 0 | 15
5 | O=C(Nc1n[nH]c2nc(-c3ccccc3)c(Br)cc12)C1CC1 [SB-708998] | 23 | 27 | 0 | 11 | 3 | 9 | 0 | 15 | 23 | 9 | 5 | 13 | 23 | 11 | 3 | 0 | 5 | 0 | 2 | 0
6 | Nc1n[nH]c2ncc(-c3ccccc3)cc12 [SB-517081] | 0 | 2 | 0 | 0 | 0 | 0 | 5 | 10 | 18 | 14 | 9 | 9 | 39 | 24 | 0 | 0 | 3 | 0 | 0 | 23
7 | CN1C(=O)C(Nc2ccccc2)=C(c2ccccc2)C1=O [SB-300079] | 0 | 0 | 0 | 0 | 4 | 0 | 0 | 0 | 17 | 0 | 0 | 0 | 0 | 20 | 28 | 18 | 0 | 10 | 9 | 31
8 | CCn1c(-c2ccoc2)nc2cnccc21 [SB-733887] | 9 | 0 | 0 | 9 | 0 | 7 | 12 | 24 | 19 | 0 | 17 | 0 | 26 | 8 | 14 | 0 | 0 | 0 | 12 | 11
9 | COc1ccc(Nc2nccc(N3CCC(NS(=O)(=O)c4ccc(NC(C)=O)cc4)C3)n2)cc1 (stereo not shown) [GSK1379729] | 23 | 21 | 0 | 36 | 7 | 31 | 17 | 7 | 19 | 1 | 35 | 25 | 28 | 20 | 18 | 0 | 20 | 10 | 6 | 0
10 | Cc1cc(Nc2nc(-c3cccc(C)n3)nc3ccccc23)ccn1 [GW872411] | 0 | 0 | 18 | 0 | 0 | 0 | 0 | 0 | 0 | 0 | 0 | 0 | 0 | 0 | 0 | 0 | 0 | 0 | 0 | 0
11 | COc1cccc(C2=C(Nc3cccc(C(=O)O)c3)C(=O)NC2=O)c1 [SB-390770] | 9 | 23 | 0 | 10 | 0 | 11 | 0 | 0 | 8 | 9 | 8 | 7 | 21 | 6 | 16 | 0 | 0 | 0 | 2 | 0
